# PfHsp90 set2 – growth inhibition of yeast expressing Plasmodium Hsp90; S. cerevisiae expressing PfHsp90, BacTiter-Glo ATP, 48 h; yeast lacking PDR1 and PDR3 efflux regulators; hit rate 0.32% among 310,000; inhibition, % at 9.4 µM;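 active means every replicate shows inhibition above about 80%, whatever the replicate mean, limit read from the data; inconclusive means mean inhibition reaches the set limit but some replicate falls short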
# TIM10 inh – growth inhibitors of TIM10 yeast strain; hit rate 1.4% among 330,000; S. cerevisiae TIM10 strain growth, BacTiter-Glo luminescence, 24 h; inhibition, % at 10 µM;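 active means inhibition of 40% or more at the single tested concentration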;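 further: wild-type TIM10 isogenic control strain grown at permissive 25 °C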
# tim10-1 inh – tim10-1 yeast growth inhibition; S. cerevisiae tim10-1 ts strain growth, BacTiter-Glo, 24 h; inhibition, % at 20 µM; hit rate 2.2% among 330,000; AID 463190;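 active means inhibition of at least 40%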;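 further: mutant grown at 25 °C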
# Rce1 inhib – yeast Ras-converting enzyme inhibition. Q03530. yeast membranes, quenched prenylated peptide cleavage fluorescence. calls only. hit rate 0.27% among 290,000. AID 2563;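 active means fall in fluorescence gain of 50% or more versus controls, with final raw signal at or below 3038400; inconclusive means same 50% fall but final raw signal above 3038400; inactive means fall in fluorescence gain under 50%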
# Target sequence (Q03530 whole entry, looked up): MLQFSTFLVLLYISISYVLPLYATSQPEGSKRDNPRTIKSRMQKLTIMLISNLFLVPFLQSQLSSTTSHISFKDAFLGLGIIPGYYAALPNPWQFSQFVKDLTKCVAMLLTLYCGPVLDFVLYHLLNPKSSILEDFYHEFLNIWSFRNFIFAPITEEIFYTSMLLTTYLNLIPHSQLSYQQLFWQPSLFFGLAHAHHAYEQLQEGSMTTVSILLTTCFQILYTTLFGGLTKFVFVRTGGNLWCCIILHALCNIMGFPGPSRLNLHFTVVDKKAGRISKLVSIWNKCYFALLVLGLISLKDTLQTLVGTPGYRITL
# tim23-1 inh – tim23-1 yeast growth inhibition | S. cerevisiae tim23-1 growth, BacTiter-Glo luminescence, 24 h | inhibition, % at 20 µM | hit rate 1.3% among 330,000;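 active means growth inhibition of the mutant yeast at or above 50%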;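 further: temperature-sensitive mutant grown at 25 °C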
# tim10-1 conf – tim10-1 yeast growth inhibition, confirmed | S. cerevisiae tim10-1 ts strain growth, BacTiter-Glo, 24 h | inhibition, % at 20 µM | hit rate 56% among 7,400 | shares compounds with tim10-1 inh;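 active means inhibition of yeast growth at or above a set limit in either of two repeat tests at 20 µM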;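 further: tim10-1 mutant grown at permissive 25 °C to find synthetic lethal compounds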
# TIM10 conf – confirmation of TIM10 yeast growth inhibitors; hit rate 63% among 4,600; shares compounds with TIM10 inh; S. cerevisiae tim10 strain growth, BacTiter-Glo luminescence, 24 h; AID 463215; inhibition, % at 10 µM;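 active means inhibition of yeast growth at or above a set limit in either of two replicates at 10 µM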; further: this counterscreen used the strain with wild-type TIM10
# Numbers stand for hits; . = inactive; ? = inconclusive; / = no result shown. Hits are enriched below; roughly 3.7% of the tested compounds scored in any of these assays.
SMILES,PfHsp90 set2,TIM10 inh,tim10-1 inh,Rce1 inhib,tim23-1 inh,tim10-1 conf,TIM10 conf
S=C(NCCSCc1ccc(Cl)cc1)Nc1ccccc1,.,52.1,41.9,.,.,34.3,.
Cc1cc(NC(=O)CSCC(=O)Nc2cccc(S(=O)(=O)N3CCCCCC3)c2)no1,.,.,.,.,.,/,/
Cc1ccc(S(=O)(=O)CCC(=O)c2ccc(O)cc2O)cc1,.,55,54,.,.,47,50
C/C(=N\NC(=O)CNc1cccc2ccccc12)c1ccccc1,.,42,.,.,.,/,.
CC(C)Cc1csc(NC(=O)c2ccccc2Cl)c1C(=O)O,.,.,.,.,.,/,/
C=CCn1c(CNC(=O)c2ccccc2F)nnc1SCC(=O)N1CCOCC1,.,.,.,.,.,/,/
Cc1ccc(Nc2nc(N)nc(CSc3nc4ccccc4s3)n2)cc1,.,47.4,46.8,.,.,.,.
COC(=O)CNC(=O)CN1C(=O)N(c2cccc(Cl)c2)C(N(O)C(=O)Nc2cccc(Cl)c2)C1(C)C (configuration not stated),.,.,.,.,.,/,/
CCOc1ccc(/C=C/C(=O)NC2CCCCC2)cc1,.,.,.,.,.,/,/
c1ccc(Nc2cc(-c3ccccc3)nc3ncnn23)cc1,.,57,48,.,.,43,48
COc1ccc2ccccc2c1/C=N/NC(=O)c1cccc(Br)c1,.,.,.,.,.,/,/
Cc1cc(C)c2c(=O)n(CC(=O)NCCCN3CCOCC3)sc2n1,.,.,.,.,.,/,/
COc1cc(C2CC(=O)Oc3cc(O)ccc32)cc(OC)c1OC (configuration not stated),.,.,.,/,.,/,/
Cc1ccc(C2CC(c3ccc(Cl)cc3)=NNC2=O)cc1 (configuration not stated),/,.,.,.,.,/,/
Cc1cc(C(=O)NCC23CC4CC(CC(C4)C2)C3)c(C)o1,/,40.0,45.4,.,.,.,33.8
CCOC(=O)C(=O)NCC(c1ccco1)S(=O)(=O)c1cccs1 (configuration not stated),.,.,.,.,.,/,/
COc1ccc(C2=NN(C(=O)CCC(=O)O)C(c3ccc(Br)cc3)C2)cc1 (configuration not stated),.,44,.,.,.,/,.
CC(C)(C)C(=O)O/N=C(\N)c1c(Cl)cccc1Cl,.,.,.,.,.,/,/
Cc1ccccc1C(N)c1ccncc1 (configuration not stated),.,81,.,.,.,/,.
CC(=O)OC1CCC2(C)C(=CCC3C2CCC2(C)C3CC3OC4(CCC(C)CN4)C(C)C32)C1 (configuration not stated),.,44,41,.,.,34,.
Cc1ccc(NC(=O)CC2SC(=O)N(c3ccccc3)C2=O)cc1 (configuration not stated),.,41.1,49.0,.,.,41.5,.
COc1ccc(/C=C/C(=O)c2cc(Cl)ccc2O)c(OC)c1,.,.,.,.,.,/,/
Cc1ccc(OC(F)F)c(NC(=O)Nc2cccc(C(F)(F)F)c2)c1,.,50.9,46.8,.,.,44.8,57.7
C[C@H]1CCC[C@]2(C)C[C@H]3OC(=O)C(CN4CCCCCC4)[C@H]3C=C12 (some centres not stated),.,42.5,44.2,.,.,40.7,48.9
Cc1nc(C)c(-c2csc(Nc3ccc(F)cc3)n2)s1,/,51,48,.,.,43,44
SMILES,PfHsp90 set2,TIM10 inh,tim10-1 inh,Rce1 inhib,tim23-1 inh,tim10-1 conf,TIM10 conf
O=C(O)CN1C(=O)/C(=C\c2ccccc2OCc2ccc(Cl)cc2)SC1=S,.,.,.,.,.,/,/
COc1ccc(N(C=O)C(C(=O)Nc2c(C)cccc2C)c2ccccc2)cc1 (configuration not stated),.,.,.,.,.,/,/
CN(CCCNC(=O)c1cc2c(Cl)nc3ccccc3c2s1)Cc1ccccc1,.,43.3,52.6,.,.,41.0,44.4
FC(F)Oc1ccc(NC(=S)NCC2COc3ccccc3O2)cc1 (configuration not stated),.,.,.,.,.,/,/
C=CCc1cccc(CNc2nc3ccccc3n2CCC)c1O,.,45.1,41.6,.,.,.,35.9
Cc1cccc(C(=O)NCCNc2nc3cc(C)c(C)cc3cc2C)c1,.,45,.,.,.,/,39
COC(=O)C1=C(C)OC(N)=C(C#N)C1c1cc(C)sc1C (configuration not stated),.,.,.,.,.,/,/
O=c1[nH]c(CSc2ccccn2)nc2c1oc1ccccc12,.,.,.,.,.,/,/
CC1CCCCN1S(=O)(=O)c1ccc2c(c1)CCN2C(=O)C1CCC1 (configuration not stated),.,44.1,41.8,.,.,40.2,.
COC(=O)Cc1cc(=O)n2[nH]c(C)c(-c3ccccc3)c2n1,.,.,.,.,.,/,/
CCOCc1c(C(=O)NC2=Nc3ccccc3NC(CC)=C2C(=O)OCC)oc2ccccc12,.,.,.,.,.,/,/
C/C(=N\N=C1\NC(=O)C(CC(=O)Nc2ccc(C)c(Cl)c2)S1)C(C)(C)C (configuration not stated),.,43.9,51.8,.,.,32.3,.
CCOc1ccc(-c2nnc3ccc(SC(C)C)nn23)cc1,.,41.5,47.8,.,.,44.6,51.2
CCN=c1scc(-c2ccccc2)n1/N=C/c1ccccn1,.,45,.,.,.,/,.
Cn1c(C(=O)c2ccccc2[N+](=O)[O-])nc2ccccc21,.,.,.,.,.,/,/
CCC(C)(C)C1CCc2[nH]nc(C(=O)NN)c2C1 (configuration not stated),.,.,.,.,.,/,/
CCCCCCn1c2c(c(=N)c3c1CCC3)CCC2,/,.,.,.,.,/,/
O=C1c2cccc3c([N+](=O)[O-])ccc(c23)C(=O)N1c1ccc(Cl)cn1,.,74,77,.,.,66,89
CC(=O)Nc1ccc(C(=O)OCc2ccc(Cl)cc2)cc1,.,50.3,48.6,.,.,48.5,34.9
CCOc1cc(OCC)cc(C(=O)NC(=S)Nc2cccc(C(F)(F)F)c2)c1,/,.,.,.,.,/,/
Cc1nn(-c2ccccc2)c2c1C1(C(=O)N(C)c3ccccc31)C(C#N)=C(N)O2 (configuration not stated),/,41,67,.,.,54,.
S=c1[nH]c(-c2ccccc2)cn1/N=C/c1cccc2ccccc12,.,.,.,.,.,/,/
C/C(=N\NC(=S)NC(C)C)c1ccc2c(c1)OCCO2,.,41.2,42.6,.,.,.,.
CCOc1ccc(NC(=O)Cn2sc3nc(C)cc(C)c3c2=O)cc1,.,46,83,.,.,90,88
CCOc1ccccc1OCCCC(=O)N1CCN(S(=O)(=O)c2ccc(C)cc2C)CC1,.,.,.,/,.,/,/
Cc1ccccc1S(=O)(=O)c1c(C)cc(C)n(C(C)C)c1=O,.,52,41,.,.,34,.
